Anthrax LF inh2: inhibitors of Bacillus anthracis lethal factor protease. P15917. 0.12% of 360,000 active. multiplex microsphere protease cleavage assay, LF. inhibition, % at 10 µM; also: plate controls were buffer without enzyme for full effect and enzyme alone for no effect
Target sequence (P15917 whole entry, looked up): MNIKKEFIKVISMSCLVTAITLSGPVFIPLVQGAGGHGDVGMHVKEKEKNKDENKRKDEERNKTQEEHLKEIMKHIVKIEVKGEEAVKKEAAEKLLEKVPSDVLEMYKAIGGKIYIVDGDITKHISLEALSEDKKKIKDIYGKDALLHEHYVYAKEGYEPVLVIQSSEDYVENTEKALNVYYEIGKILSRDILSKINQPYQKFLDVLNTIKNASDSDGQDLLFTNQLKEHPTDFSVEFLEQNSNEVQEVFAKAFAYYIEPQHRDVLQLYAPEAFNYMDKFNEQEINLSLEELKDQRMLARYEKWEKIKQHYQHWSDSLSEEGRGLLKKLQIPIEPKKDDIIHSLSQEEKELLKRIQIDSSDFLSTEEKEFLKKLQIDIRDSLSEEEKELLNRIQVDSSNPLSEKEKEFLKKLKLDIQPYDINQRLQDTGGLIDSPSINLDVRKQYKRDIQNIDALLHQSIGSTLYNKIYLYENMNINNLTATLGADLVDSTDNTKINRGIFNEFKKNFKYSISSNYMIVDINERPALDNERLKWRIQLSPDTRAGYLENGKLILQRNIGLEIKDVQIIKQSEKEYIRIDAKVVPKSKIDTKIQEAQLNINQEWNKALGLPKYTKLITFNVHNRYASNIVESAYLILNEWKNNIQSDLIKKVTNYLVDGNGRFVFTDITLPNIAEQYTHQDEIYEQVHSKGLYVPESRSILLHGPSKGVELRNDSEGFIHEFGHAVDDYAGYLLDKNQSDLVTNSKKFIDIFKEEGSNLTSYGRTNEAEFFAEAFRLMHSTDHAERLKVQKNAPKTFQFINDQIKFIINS
BoNT A protease: blocks Botulinum neurotoxin A light chain protease | multiplex microsphere protease substrate cleavage, flow cytometry | inhibition, % at 10 µM | 0.17% of 360,000 active | AID 588499; also: plate controls were buffer without enzyme for full effect and enzyme alone for no effect
Bead autofluor: counter-screen for toxin protease inhibitors: compound fluorescence | 3.1% of 360,000 active | compound autofluorescence counterscreen, microsphere flow cytometry; stronger effect = higher value | fluorescence intensity (concentration not given with the values) | AID 624483; in the data active = fluorescence intensity above about 16000; inconclusive = no clear call, values can overlap the other calls
BoNT F protease: blocks Botulinum neurotoxin F light chain protease; 0.22% of 360,000 active; Multiplex microsphere protease cleavage assay, flow cytometry; AID 588497; inhibition, % at 10 µM; in the data active = inhibition above about 35%, passing the limit was not always enough; inconclusive = no clear call, values can overlap the other calls; also: plate controls were buffer without enzyme for full effect and enzyme alone for no effect
* = called active by the depositor; u = inconclusive; + = active, no number. Hits are enriched below; roughly 3.5% of the tested compounds scored in any of these assays. Rule as the data show it, unless noted: active = inhibition above about 30%; inconclusive = no clear call, values can overlap the other calls; inactive = below that.

SMILES	Anthrax LF inh2	BoNT A protease	Bead autofluor	BoNT F protease
O=C(O)CCCC(=O)Nc1nc2n(n1)C(c1ccc(F)cc1)CC(c1ccc(Cl)cc1)N2 (stereo not drawn)	1	4	21330*	7
O=[N+]([O-])c1ccc2nc(Cl)nc(-c3ccccc3)c2c1	-1	0	3805	-2
COc1ccc(CCN=CC2=C(O)CC(C)(C)CC2=O)cc1	0	1	4410	-12
Cc1ccc(Nc2nc(CSc3nnnn3-c3ccccc3)cs2)cc1	-17	0	10602	-12
COc1ccc(O)c(/C=C2/SC(=S)N(Cc3ccccc3)C2=O)c1	-6	-1	5051	u
Cc1ccc(-c2nc3cc(N)ccc3o2)cc1	-2	0	23399*	-1
COc1cc2c(cc1OC)CN(C(=O)c1ccc(Cl)c(S(=O)(=O)N3CCCC3)c1)CC2	0	0	4136	-4
CN1CCN(S(=O)(=O)c2ccc(-c3ccc(Cl)cc3)cc2)CC1	1	-1	20018*	-5
O=C(CN1CCOCC1)N1CCOCC1	4	0	2831	-1
COCCNS(=O)(=O)c1cc(OC)c(C)cc1C	-5	0	4653	-2
O=C(CCCN1C(=O)/C(=C/c2ccccc2OC(F)F)SC1=S)Nc1cccnc1	-2	0	3545	-1
Cc1ccccc1NC(=O)/C(=C\c1cccs1)NC(=O)c1ccco1	-4	-2	23554*	-2
CSc1ccccc1NC(=O)Nc1cccc(Cl)c1Cl	1	0	20444*	0
CCCCn1c(=NC(C)=O)c(C#N)cc2c(=O)n3cccc(C)c3nc21	-5	1	3842	-4
CCOCCCNC(=O)C1c2ccccc2C(=O)N2CCc3ccccc3C12 (stereo not drawn)	-2	1	16166*	0
CC1(C)CC(=O)c2c(O)cc(OCC(=O)N3CCN(c4ccccc4)CC3)cc2O1	2	-1	5727	-4
Cc1ccc(C)c(CSc2nnc(-c3cccnc3)o2)c1	-3	u	24006*	-2
CC(=O)c1c(C)[nH]c(C(=O)Nc2cccnc2)c1C	-9	u	19908*	-2
c1ccc(OCCCCN2CCOCC2)cc1	-2	-1	16576*	1
CCOC(=O)c1c(-c2cccc([N+](=O)[O-])c2)cn2ccccc12	-2	-1	4292	-3
CCC(=O)N1CCCC(C)(C(=O)Nc2nccc3ccccc23)C1 (stereo not drawn)	0	0	3588	-2
Cc1ccc(C2CC(C(F)(F)F)n3nc(C(=O)NCc4ccco4)cc3N2)cc1 (stereo not drawn)	-2	u	24280*	-6
COCCNC(=O)C1CCCN(C(=O)c2sccc2C)CC1 (stereo not drawn)	0	0	3746	-6
C=CCn1c(COc2ccc(F)cc2)nnc1SCC(=O)NC1CC1	-4	4	5417	9
O=C1OCc2cc(NC(=O)C3CCCCC3)ccc21	0	u	20191*	-2
SMILES	Anthrax LF inh2	BoNT A protease	Bead autofluor	BoNT F protease
CSCCC(NC(=O)c1ccc([N+](=O)[O-])cc1Cl)C(=O)OC1CCCCC1=O (stereo not drawn)	-3	0	5473	-4
CCn1c(C(=O)NCc2ccccn2)cc2sccc21	0	-2	17121*	-7
Cc1cc(S(=O)(=O)NCc2ccc(S(N)(=O)=O)cc2)c(C)s1	-2	3	21825*	-2
O=S(=O)(c1cc(Cl)c(Cl)cc1Cl)N1CCN2CCCC2C1 (stereo not drawn)	-2	-1	5228	-17
Cc1ccc(C(=O)C2CCN(CC(=O)Nc3ccc(N(C)C)cc3)CC2)cc1	-1	u	21202*	-5
O=S1(=O)CCO[C@H]2Cc3ccccc3[C@H]2N1Cc1ccc(F)cc1	-3	0	3620	2
O=C1CCCC(O)=C1N=Nc1ccc(C(=O)O)cc1	-7	-1	5984	-5
COc1ccc(C(=O)Nn2c(CC(C)C)nc3cc(OC)c(OC)cc3c2=O)c(OC)c1	3	-2	4221	u
O=C(NCc1ccc(F)cc1)C1CCCN(C(=O)Nc2ccccc2)C1 (stereo not drawn)	-4	u	19569*	-1
O=C(CN1CCCCC1)Nc1cccc(Cl)c1	0	0	4052	0
O=C(CCNc1ccc(F)cc1)c1cccc([N+](=O)[O-])c1	-2	u	20472*	-2
Cc1ccc(OCc2nnc(SCc3nc4ccccc4[nH]3)n2Cc2ccco2)cc1	5	0	5903	3
NC1CCCCC1N=Cc1c(O)n(CCc2ccc(F)cc2)c(=O)[nH]c1=O (stereo not drawn)	-6	3	u	45*
Cc1ccc(NS(=O)(=O)c2cccc(C(=O)NCC(c3cccs3)N(C)C)c2)cc1 (stereo not drawn)	-1	-1	4015	-4
CCC(C)NC(=O)c1cnn2c1NC(c1ccc3c(c1)OCO3)CC2C(F)(F)F (stereo not drawn)	-1	1	19687*	1
Cc1cccc(OCC(=O)Nc2ccccc2N2CCN(C)CC2)c1	-2	2	4281	-4
CC1CCCN(C(=O)CNS(=O)(=O)c2cccs2)C1 (stereo not drawn)	1	0	6221	4
CCOC(=O)N1CCN(C(=O)CSc2nnc3[nH]c(=O)c(C)c(C)n23)CC1	-1	-2	5806	-11
COc1ccc2nc(NCCO)[nH]c2c1	-4	1	2282	11
Cc1ccc(C)c(N2N=C(C(=O)NCCN3C(=O)S/C(=C\c4cccnc4)C3=O)CCC2=O)c1	-8	3	u	3
Cc1ccc(-c2noc(CSc3nnc(-c4ccncc4)n3-c3ccc(C)cc3)n2)cc1	0	-7	24919*	-11
C=CCOC(=O)C1=C(C)OC(N)=C(C(=O)OCC)C12C(=O)N(CC(N)=O)c1ccccc12 (stereo not drawn)	2	u	19254*	3
CCc1cc(=O)n2[nH]c(-c3ccccc3)c(-c3ccccc3)c2n1	-11	-2	3110	-11
CN(Cc1ccccc1)C(=O)c1ccccc1NC(=O)c1ccccc1	0	3	22709*	2
COc1cc(CNCCN(C)C)c(Br)cc1OCC(=O)NCc1ccccc1	-6	0	6743	-6
SMILES	Anthrax LF inh2	BoNT A protease	Bead autofluor	BoNT F protease
O=C1C(Cl)=C(Nc2ccccc2O)C(=O)N1CCc1ccccc1	-1	2	2661	2
CCOC(=O)C1(C)CCCN(C(=O)c2c(-c3ccccc3)noc2C)C1 (stereo not drawn)	2	-1	4126	-6
CC1=C(C(=O)Nc2ccc(C(=O)NCCCN3CCCCC3C)cc2)SCCO1 (stereo not drawn)	-1	0	4915	-9
CCN(CC)C(=O)c1ccc(Nc2nnc(C)c3ccccc23)cc1	0	-2	24503*	-3
O=C(Nc1cccnc1)C1CCC(CNS(=O)(=O)c2cccc3nsnc23)CC1 (stereo not drawn)	-2	-1	4195	4
CCCCCCCCN1C(=O)[C@H](CC(=O)NCc2ccc(OC)c(OC)c2)C[C@@]2(C(=O)OCC)CCCC=C12	-3	-1	6088	-2
CCN(CC)CCCNS(=O)(=O)c1ccc(OC)cc1	-1	u	17061*	-4
CCOC(=O)N1CCN(c2c(NCCN3CCN(Cc4ccccc4)CC3)c(=O)c2=O)CC1	-3	0	4290	-6
Cc1c(Br)cc(C(=O)NC2CCCCC2)c(C)c1C	0	u	23067*	-2
CC(=O)Nc1cccc(C(=O)/C=C/c2ccco2)c1	-6	u	22380*	-1
CCOC(=O)N1CCC(Nc2c(-c3ccccc3)c(=O)c2=O)CC1	0	1	20189*	5

Screening results from PubChem.
